Shown are actives, neighbours in structure and some others; about 19% of the full set was active somewhere.
Giardia kill: kills Giardia lamblia. Giardia lamblia trophozoite viability. activity change, % at 7.66 µM, hits read low. 0.15% of 340,000 active. AID 540267; in the data active = activity change below about -80%; inconclusive = between about -30% and that limit;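 also: parasites exposed to compound for two days anaerobically before the ATP read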
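Media and compound were dispensed first, then trophozoites at 100 cells/well; plates sat 48 hrs at 37 deg C without oxygen before ATP luminescence reagent was added and read after 15-30 min at room temperature.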
ELG1 DNA repair: blocks ELG1-dependent DNA repair in HEK293T cells. HEK293T ELG1-luciferase reporter, luminescence, 16 h; DNA damage induced by 5-fluorouridine. Potency, µM (titrated, usually from 46.1 µM), without a hit: top-dose activity change, negative = inhibition, hits mostly inhibitors. 2.3% of 330,000 active. AID 504467; also: potency is read from the fitted curve at half-maximal effect; nearly all actives have a fitted effect of over 55% in size
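Step one: seed 2,000 cells per well. Step two: pin-transfer compound or DMSO alongside 5-fluorouridine. Step three: incubate 16 hr, 37 °C, 5% CO2. Step four: add ONE-Glo, wait 30 min, read luminescence.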
TDP1 block: TDP1 (human) enzyme inhibition | 0.28% of 350,000 active | Potency, µM (titrated, usually from 130 µM), for inactives: at the highest dose activity change, negative = inhibition, most hits filed as inhibitors | recombinant TDP1, AlphaScreen DNA substrate cleavage | Q9NUW8 | AID 485290; also: potency is read from the fitted curve at half-maximal effect; nearly all actives have a fitted effect of over 40% in size
Target sequence (Q9NUW8 whole entry, looked up): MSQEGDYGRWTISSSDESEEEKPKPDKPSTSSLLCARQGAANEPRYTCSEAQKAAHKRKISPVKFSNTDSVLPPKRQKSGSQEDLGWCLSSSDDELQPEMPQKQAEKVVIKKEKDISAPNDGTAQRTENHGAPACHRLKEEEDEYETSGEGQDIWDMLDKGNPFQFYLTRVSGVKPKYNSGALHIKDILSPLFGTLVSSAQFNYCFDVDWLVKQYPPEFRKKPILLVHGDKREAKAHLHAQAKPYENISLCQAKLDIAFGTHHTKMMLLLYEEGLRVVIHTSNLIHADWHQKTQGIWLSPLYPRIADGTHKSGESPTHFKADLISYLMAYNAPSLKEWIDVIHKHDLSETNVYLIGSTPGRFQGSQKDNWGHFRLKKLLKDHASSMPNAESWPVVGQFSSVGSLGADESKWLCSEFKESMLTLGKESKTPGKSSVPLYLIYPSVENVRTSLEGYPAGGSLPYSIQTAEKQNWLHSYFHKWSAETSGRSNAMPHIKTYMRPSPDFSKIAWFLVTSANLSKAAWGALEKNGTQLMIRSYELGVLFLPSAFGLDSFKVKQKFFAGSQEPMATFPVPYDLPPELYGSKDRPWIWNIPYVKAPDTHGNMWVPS
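Steps: enzyme plus compound, 15 min RT; add biotin/phosphotyrosine-FITC oligonucleotide (15 nM final), react 5 min; add donor/acceptor beads (10 ug/ml final), 10 min; read AlphaScreen. Tdp1 at 1 nM final.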
DT40 TDP1 no CPT: qHTS for Inhibitors of human tyrosyl-DNA phosphodiesterase 1 (TDP1): qHTS in cells in absence of CPT; 15% of 420,000 active; Potency, µM (doses to about 46.2 µM), for the others: at the top dose activity change, negative = growth inhibition, hits mostly inhibitors; DT40 Tdp1-/- hTDP1 cells, no CPT, ATP luminescence, 48 h; also: potency is read from the fitted curve at half-maximal effect; nearly all actives have a fitted effect of over 55% in size
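Stably hTDP1-transfected Tdp1-null chicken DT40 cells were treated with library compounds minus camptothecin and grown for at least 48 hr at 37 °C, after which cellular ATP was quantified by luminescence.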
DT40 TDP1 CPT: DT40-hTDP1 cell growth loss with CPT; AID 686979; 12% of 420,000 active; chicken DT40 Tdp1-/-;hTDP1 cells + 20 nM CPT, ATP luminescence, 48 h; Potency, µM (series often up to 46.2 µM), without a hit: top-dose activity change, negative = growth inhibition, most hits filed as inhibitors; also: potency is read from the fitted curve at half-maximal effect; nearly all actives have a fitted effect of over 55% in size
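Chicken DT40 Tdp1-/- cells stably complemented with human TDP1 were seeded at 400 cells/well in medium containing 20 nM camptothecin, exposed to pin-transferred compounds, and grown at 37 °C for at least 48 hr. Viability was read as ATP luminescence.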
IL-1B inflam inh: inhibitors of inflammasome signaling (IL-1 beta secretion). THP-1 LPS/ATP IL-1B secretion, AlphaLISA, 16 h; active compounds read low. activity change, % at 57.5 µM. 4.7% of 360,000 active. AID 743279; in the data active = activity change below about -50%; inconclusive = mostly about -30% to -49%
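Secreted IL-1B measured by AlphaLISA bead assay after 16 h compound exposure of THP-1 cells; compounds (final up to 57.5 uM) added 1 h before LPS (250 ng/mL) and ATP (1.25 mM) stimulation; lower signal means less secretion.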
The depositor's hits bear a star; u = inconclusive; x = not tested or not shown; [ ] = remark or other dose. Unless noted, calls follow the shape of the dose curve; as a rule, active = well fitted curve in the direction sought with a large enough effect; inconclusive = small, poorly fitted or top-dose-only effect, or another doubt; inactive = no such curve, though single readings can be large; an effect the other way counts as inactive or inconclusive. % is scaled to controls: 0 for no effect and ±100 for the full control effect.

SMILES	Giardia kill	ELG1 DNA repair	TDP1 block	DT40 TDP1 no CPT	DT40 TDP1 CPT	IL-1B inflam inh
CNC(=O)CN(c1ccc(C23CC4CC(CC(C4)C2)C3)cc1)S(C)(=O)=O	-2.7	0.7%	2.7%	25.9µM*	u	-5.7
CCCC[C@H](CC)CN1CN(C[C@@H](CC)CCCC)CC(C)(N)C1	x	x	4.8%[56.1 µM]	x	x	x
Cc1cc(C(=O)N2CCCC(C)(C(=O)NS(=O)(=O)C3CC3)C2)nn1C(C)(C)C (stereo not given)	x	x	x	2.91µM*	u	26.0
N[C@@H](Cc1ccc(O)cc1)C(=O)Nc1ccc2ccccc2c1	3.4	u	2.8%	-1.9%	1.7%	-7.5
C=CCN(CC=C)C(=S)NC(=O)c1ccc(-c2ccccc2)cc1	-19.8	-1.0%	8.8%	6.51µM*	5.8µM*	22.3
CCN(CC)c1ccc2cc(S(=O)(=O)c3ccc(C)cc3)c(=O)oc2c1	-22.9	-9.1%	5.6%	u	u	-3.7
COc1ccc(CCNC(=O)CCCn2c(=O)c3ccccc3n(Cc3ccccc3C#N)c2=O)cc1OC	x	x	7.3%	-18.1%	1.8%	x
CCS(=O)(=O)Nc1ccc(C(=O)CC2(O)C(=O)Nc3ccc(Br)cc32)cc1 (stereo not given)	29.5	-13.5%	2.0%	6.51µM*	20.6µM*	31.9
CN(C)CCCN(C(=O)COc1ccccc1)c1nc2ccc(F)cc2s1	14.5	6.7%	2.3%	-29.0%	-10.1%	-8.4
CC(C)Sc1cc(Cl)nc(NC(=O)Nc2ccccc2)n1	-1.8	u	x	-21.5%	u	u
COc1ccccc1C(=O)N(Cc1nc(-c2ccc(Cl)cc2)no1)C(C)C	4.6	u	0.0%	16.4µM*	29.1µM*	8.1
Cc1ccc(-c2cc(C(=O)NCCc3ccccc3)c3c(-c4ccc(C)cc4)[nH]nc3n2)cc1	x	x	5.3%	9.2µM*	u	x
O=C(/C=C/c1ccc(Br)cc1)N1CCN(c2cccc(C(F)(F)F)c2)CC1	1.9	9.2%	1.9%	u	u	u
CCCOc1ccc(NC(=O)CC2C(=O)N(c3ccccc3)C(=O)N2CCC(C)C)cc1 (stereo not given)	x	x	2.8%	14.6µM*	u	x
C[C@@H]1[C@H](c2ccccc2)OCCS(=O)(=O)N1Cc1cccc(C(F)(F)F)c1	x	x	x	17.8µM*	u	x
CC(C)(C)NC(=O)C(c1ccncc1)N(C(=O)Cn1nnc(-c2ccc(F)cc2)n1)c1ccc(F)cc1 (stereo not given)	-18.2	-14.2%	0.0%	-1.1%	-20.6%	-26.3
CCCCCCCCCCCCCCCCCC(=O)OC(CC(=O)O)C[N+](C)(C)C (stereo not given)	x	x	-6.6%[56.1 µM]	x	x	x
O=C(Cc1ccc(Cl)c(Cl)c1)Nc1ccccc1N1CCCC1	0.2	2.1%	7.2%	u	14.6µM*	13.7
O=C(O)CC(c1ccccc1)c1ccccc1	-4.1	-14.2%	1.0%	-36.1%	-4.7%	16.4
COC1OC2COC(c3ccccc3)OC2C(NC(C)=O)C1OC(C)=O (stereo not given)	x	x	x	-10.8%	0.4%	-5.5
O=C(Nc1nc(-c2ccc(F)c(F)c2)cs1)Nc1ccc(F)cc1F	-6.7	20.3%	x	0.651µM*	1.64µM*	-7.8
O=C(CCl)Nc1cccc(-c2cnc3ccccc3n2)c1	u	9.2µM*	4.9%	2.31µM*	2.91µM*	-96.3*
Cc1c(-c2nc(-c3cccnc3)no2)cccc1[N+](=O)[O-]	-23.0	u	5.4%	18.4µM*	18.4µM*	19.4
CCn1cc(C(=O)OCC(=O)Nc2cc(Cl)ccc2OC)c(=O)c2ccc(C)nc21	x	x	3.6%	-1.7%	-6.9%	x
